Source: PubChem BioAssay
In the library only some 2.8% were active in any assay of this set; here they are far more common.
TSG101-PTAP inh: blocks PTAP binding to human TSG101, validation; 44,000 tested, under 10 active; Q99816; Fluorescence polarization, FITC-PTAP peptide/Tsg101, 20 min; Potency, µM (series often up to 115 µM), hits mostly inhibitors
Target sequence (Q99816 whole entry, looked up): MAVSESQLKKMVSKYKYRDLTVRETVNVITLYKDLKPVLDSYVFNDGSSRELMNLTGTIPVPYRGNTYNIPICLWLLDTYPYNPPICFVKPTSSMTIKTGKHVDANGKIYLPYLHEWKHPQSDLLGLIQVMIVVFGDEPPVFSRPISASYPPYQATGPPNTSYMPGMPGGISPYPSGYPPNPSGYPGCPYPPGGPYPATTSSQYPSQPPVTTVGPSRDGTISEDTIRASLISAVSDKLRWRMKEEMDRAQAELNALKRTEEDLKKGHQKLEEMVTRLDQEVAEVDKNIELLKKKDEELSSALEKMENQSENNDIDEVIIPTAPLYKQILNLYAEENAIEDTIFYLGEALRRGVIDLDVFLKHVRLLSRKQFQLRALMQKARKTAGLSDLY
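Steps: Tsg101 binding domain (10 uM final) in HEPES pH 7.5/NaCl/Tween 20/EDTA/TCEP; add compound; add FITC-PTAP peptide (50 nM final); incubate 20 min r.t.; read polarization.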
PMP22 txn prim: modulates PMP22 transcription in S16 Schwann cells; S16 Pmp22-F2sN Schwann cells, FLuc/NLuc coincidence luminescence, 24 h; 2% of 43,000 active; Potency, µM (titrated, usually from 57.5 µM), hits mostly inhibitors; active means clear falling dose curves in both reporters; inconclusive means both reporters move, but less clearly or upward; inactive means either reporter flat; the % is the NLuc reporter signal
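Rat S16 Pmp22-F2sN cells, 500-1,000/well in phenol red-free DMEM + 10% FBS, compound-treated 24 h (37C, 5% CO2). Luminescence: FLuc read, Stop&Glo added, NLuc read.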
GALK inh: GALK (human) enzyme inhibition; recombinant GALK, Kinase-Glo ATP luminescence, 1 h; P51570; Potency, µM (titrated, usually from 57.5 µM), hits mostly inhibitors; AID 1347072; 44,000 tested, under 10 active
Target sequence (P51570 whole entry, looked up): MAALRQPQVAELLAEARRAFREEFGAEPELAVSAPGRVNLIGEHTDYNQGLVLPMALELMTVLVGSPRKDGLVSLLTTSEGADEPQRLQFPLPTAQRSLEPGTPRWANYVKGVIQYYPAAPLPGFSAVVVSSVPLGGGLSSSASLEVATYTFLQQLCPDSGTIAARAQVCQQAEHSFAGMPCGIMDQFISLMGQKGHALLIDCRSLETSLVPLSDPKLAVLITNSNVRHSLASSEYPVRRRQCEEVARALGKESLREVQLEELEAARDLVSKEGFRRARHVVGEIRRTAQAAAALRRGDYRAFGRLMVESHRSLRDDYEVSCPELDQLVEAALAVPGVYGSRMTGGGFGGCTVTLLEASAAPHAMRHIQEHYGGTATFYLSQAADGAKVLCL
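Compounds were pinned into ATP buffer, then GALK-galactose mix was added (final 5 nM enzyme, 35 uM ATP, 100 uM galactose, pH 8.0). After 1 h at room temperature, Kinase-Glo Plus was added and luminescence read.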
mTORC1 inh: inhibitors of mTORC1 signaling in Tsc2-/- p53-/- MEF cells | Potency, µM (titrated, usually from 38.3 µM), most hits filed as inhibitors | AID 493208 | Tsc2-/- p53-/- MEF, phospho-rpS6 immunofluorescence/PI, 24 h | 0.78% of 44,000 active; further: nearly all actives have a fitted effect of over 50% in size
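Plate MEFs (Tsc2-/-, p53-/-, empty vector) in DMEM/10% FBS; after 24 h add compound, incubate 24 h at 37 degree Celsius; fix in PFA/TX-100, block, stain phospho-rpS6 and 10 uM PI; scan at 488 nm; report % positive cells.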
S16 viability: cytotoxicity in S16 Pmp22-F2sN Schwann cells; S16 Pmp22-F2sN Schwann cells (luciferase reporters placed in the Pmp22 gene) viability, CellTiter-Glo, 24 h; Potency, µM (doses to about 57.5 µM), most hits filed as cytotoxic; 0.48% of 43,000 active; AID 1508642; further: nearly all actives have a fitted effect of over 65% in size
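S16 Schwann cells carrying the Pmp22-F2sN reporter, seeded in 1536-well format, were exposed to library compounds for 24 h at 37C. Viability was read as CellTiter-Glo luminescence after 15 min at room temperature.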
NLuc sat counter: inhibits NanoLuc at saturating substrate, PMP22 counter-screen | 4% of 690 active | Secreted NLuc enzyme (filtered S16 cell medium), Nano-Glo luminescence | shares compounds with PMP22 txn prim | Potency, µM (highest dose often 57.5 µM), usual class: inhibitors | AID 1508638
NLuc Km counter: NanoLuc inhibition at Km substrate, PMP22 artifact check | secreted NLuc enzyme, coelenterazine luminescence, Km conditions | Potency, µM (doses to about 57.5 µM), most hits filed as inhibitors | shares compounds with PMP22 txn prim | AID 1508639 | 5% of 690 active
FLuc ctr PMP22: inhibits firefly luciferase, PMP22 counter-screen; shares compounds with PMP22 txn prim; purified P. pyralis FLuc, luminescence, 10 min; 690 tested, under 10 active; Potency, µM (highest dose often 57.5 µM), actives largely listed as inhibitors
S16 F2sN tox cnf: S16 Schwann cell cytotoxicity, confirmatory; Potency, µM (highest dose often 57.5 µM), hits mostly cytotoxic; 7% of 690 active; S16 Schwann cells viability, CellTiter-Glo ATP luminescence, 24 h; shares compounds with PMP22 txn prim
PMP22 txn conf: confirmation of modulators of PMP22 gene transcription in S16 cells; Potency, µM (top dose mostly 57.5 µM), most hits filed as inhibitors; 22% of 690 active; S16 Schwann cells Pmp22-F2sN, dual luciferase, 24 h; shares compounds with PMP22 txn prim; active means clear falling dose curves in both reporters; inconclusive means both reporters move, but less clearly or upward; inactive means either reporter flat; the % is the FLuc reporter signal
Of the large screens only hits and unclear results are named; the others gave an inactive call (follow-up assays come after a bar, where shown). Unless noted, the call rests on the fitted dose curve; in most records, active means well fitted curve in the direction sought with a large enough effect; inconclusive means small, poorly fitted or top-dose-only effect, or another doubt; inactive means no such curve, though single readings can be large; an effect the other way counts as inactive or inconclusive.

CCOc1ccccc1NC(=O)C(=O)NCCc1sc(-c2cccc(F)c2)nc1C	PMP22 txn prim inconclusive | NLuc sat counter inactive | NLuc Km counter inactive | FLuc ctr PMP22 inactive | S16 F2sN tox cnf inactive | PMP22 txn conf inconclusive
COc1ccc(C)cc1NC(=O)CSc1nc(=O)n(Cc2ccccn2)c2c1CCC2	PMP22 txn prim inconclusive
CCCNC(=O)c1ccc2c(c1)N=C(CCC)c1ccccc1S2	PMP22 txn prim 11µM, mTORC1 inh inconclusive | NLuc sat counter inconclusive | NLuc Km counter 9.7µM | FLuc ctr PMP22 inactive | S16 F2sN tox cnf inactive | PMP22 txn conf 4.1µM
CCS(=O)(=O)N1CC(=O)N(c2cc(Cl)ccc2C)C(C)(C(=O)NC2CCCCCC2)C1 (configuration not stated)	none
Cc1c(Cl)cccc1-n1ncc(C(=O)NCCN2CCN(C)CC2)c1C1CCN(C(=O)OC(C)(C)C)CC1	PMP22 txn prim inconclusive
Cc1ccc(-n2c(=O)c3ccc(C(=O)NCc4ccccc4Cl)cc3n(CC(=O)Nc3ccc(C)cc3C)c2=O)cc1	PMP22 txn prim 15µM | NLuc sat counter inactive | NLuc Km counter inactive | FLuc ctr PMP22 inactive | S16 F2sN tox cnf inconclusive | PMP22 txn conf 8.5µM
CC1CCc2onc(C(=O)N3CCN(c4cccc(Cl)c4)CC3)c2C1 (configuration not stated)	PMP22 txn prim inconclusive
COc1ccc(N(C(=O)c2cc(OC)c(OC)c(OC)c2)S(=O)(=O)c2ccc(C)cc2)cc1	PMP22 txn prim 19µM, S16 viability inconclusive | NLuc sat counter inactive | NLuc Km counter inactive | FLuc ctr PMP22 inactive | S16 F2sN tox cnf inactive | PMP22 txn conf inactive
CC(C)CCNC(=O)CSc1c2c(nc3ccc(Cl)cc13)CCCC2	PMP22 txn prim 14µM, mTORC1 inh inconclusive, S16 viability inconclusive | NLuc sat counter inconclusive | NLuc Km counter inactive | FLuc ctr PMP22 inactive | S16 F2sN tox cnf inactive | PMP22 txn conf inconclusive
CCCCn1c(=N)n(CCOc2ccccc2OC)c2ccccc21	PMP22 txn prim 20µM, mTORC1 inh 12µM, S16 viability inconclusive | NLuc sat counter inactive | NLuc Km counter inactive | FLuc ctr PMP22 inactive | S16 F2sN tox cnf inconclusive | PMP22 txn conf inconclusive
Cc1ccc(C)n1-c1nnc(N2CCCC(C(=O)NCc3cccc(F)c3)C2)s1 (configuration not stated)	PMP22 txn prim 15µM | NLuc sat counter inactive | NLuc Km counter inactive | FLuc ctr PMP22 inactive | S16 F2sN tox cnf inactive | PMP22 txn conf inconclusive
COc1ccc(NC(=O)c2ccc3c(c2)c(C)c(C)n3Cc2ccc(F)cc2)cc1	PMP22 txn prim 15µM, mTORC1 inh inconclusive | NLuc sat counter inactive | NLuc Km counter inactive | FLuc ctr PMP22 inactive | S16 F2sN tox cnf inactive | PMP22 txn conf inactive
Cc1ccc(Cl)cc1-n1ncc2c(Nc3cccc(C)c3C)ncnc21	PMP22 txn prim inconclusive, S16 viability inconclusive
CC(C)c1ccc(OCC(=O)Nc2cc(-c3nc4ncccc4o3)ccc2Cl)cc1	PMP22 txn prim 13µM | NLuc sat counter inactive | NLuc Km counter inactive | FLuc ctr PMP22 inactive | S16 F2sN tox cnf inactive | PMP22 txn conf inconclusive
COc1ccc(OC)c(NC(=O)c2c(NCc3sccc3C)sc3c2CCCCC3)c1	PMP22 txn prim 11µM | NLuc sat counter inconclusive | NLuc Km counter 14µM | FLuc ctr PMP22 inactive | S16 F2sN tox cnf inconclusive | PMP22 txn conf inactive
COc1ccc(Nc2c3c(nc4ccc(NC(=O)c5ccc(F)cc5)cc24)CCCC3)cc1OC	PMP22 txn prim inconclusive, S16 viability inconclusive
CN(Cc1ccccc1)C(=O)c1cc2c(s1)-c1ccc(Cl)cc1SC2	S16 viability inconclusive
Cc1ccc(NC(=O)CSc2c3c(nc4ccccc24)CCCC3)cc1F	PMP22 txn prim inconclusive
COc1ccc(OC)c(CCNc2ncnc3onc(C)c23)c1	PMP22 txn prim 11µM, mTORC1 inh inconclusive | NLuc sat counter inactive | NLuc Km counter inactive | FLuc ctr PMP22 inconclusive | S16 F2sN tox cnf inactive | PMP22 txn conf inactive
CC(=O)Nc1cccc(NC(=O)C(=O)NCCc2sc(-c3ccccc3)nc2C)c1	PMP22 txn prim 2.5µM, mTORC1 inh inconclusive | NLuc sat counter inactive | NLuc Km counter inconclusive | FLuc ctr PMP22 inactive | S16 F2sN tox cnf inactive | PMP22 txn conf 3.6µM
Clc1ccc(-c2noc3ncnc(N4CCCCC4)c23)cc1	PMP22 txn prim 12µM | NLuc sat counter inactive | NLuc Km counter inactive | FLuc ctr PMP22 inactive | S16 F2sN tox cnf inactive | PMP22 txn conf inactive
CCc1c(C)c2ccc(O)c(CN3CCN(c4ccc(F)cc4)CC3)c2oc1=O	none (no result: PMP22 txn prim, S16 viability)
Cc1ccc(CNC(=O)c2ccc(-c3nc(CS(=O)(=O)c4ccc(C)cc4)c(C)o3)cc2)cc1	PMP22 txn prim 13µM, S16 viability inconclusive | NLuc sat counter inactive | NLuc Km counter inactive | FLuc ctr PMP22 inactive | S16 F2sN tox cnf inactive | PMP22 txn conf inactive
COc1cccc(-n2ccnc2SCC(=O)Nc2cccc3ccccc23)c1	PMP22 txn prim inconclusive
CCc1ccc(S(=O)(=O)c2cn(Cc3ccccc3F)c3cc(OC)c(OC)cc3c2=O)cc1	PMP22 txn prim 14µM | NLuc sat counter inactive | NLuc Km counter inactive | FLuc ctr PMP22 inactive | S16 F2sN tox cnf inactive | PMP22 txn conf inactive
CCCCNC(=O)c1ccc(-c2nc(CS(=O)(=O)c3ccc(C)cc3)c(C)o2)cc1	PMP22 txn prim inconclusive
O=C(NCCc1ccccc1)c1ccc(Cn2c(=O)c3cccn3c3cccnc32)cc1	none
COc1ccc(NCc2cc3cc4c(cc3n(CC(=O)Nc3ccc(F)cc3F)c2=O)OCO4)cc1	PMP22 txn prim 18µM, GALK inh inconclusive | NLuc sat counter inconclusive | NLuc Km counter inactive | FLuc ctr PMP22 inactive | S16 F2sN tox cnf inactive | PMP22 txn conf inactive
Cc1cn2c(=O)cc(COC(=O)c3cccc(NC(=O)c4ccc(C(C)(C)C)cc4)c3)nc2s1	none
Cc1ccc(Cl)cc1N1CCN(C(=O)c2ccc(CS(=O)(=O)c3ccccc3C)o2)CC1	PMP22 txn prim inconclusive
